The results in this text go back to PubChem BioAssay AID504467 (National Center for Advancing Translational Sciences (NCATS), 2011).

Screen size: about 330,000 compounds; about 7,700 (2.3%) were called active. Another 26% or so got no clear call; they are omitted. This excerpt belongs to a sample that is enriched for actives. A number with no mark means an inactive call. Calls follow the shape of the dose curve; as a rule, active = well fitted inhibition curve with a large enough effect; inconclusive = small, poorly fitted or top-dose-only effect, or effect the other way; inactive = flat fitted curve, though single readings scatter.
% is scaled to controls: 0 for no effect and ±100 for the full control effect; potency is read from the fitted curve at half-maximal effect.

This experiment can be described thus: qHTS screen for small molecules that inhibit ELG1-dependent DNA repair in human embryonic kidney (HEK293T) cells expressing luciferase-tagged ELG1. Also: nearly all actives have a fitted effect of over 55% in size. The note with it: HEK293T ELG1-luciferase reporter, luminescence, 16 h, DNA damage induced by 5-fluorouridine; series mostly up to 46.1 µM; activity change, negative = inhibition: at the top concentration. The procedure, abridged:
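Cells (2,000 per well) received 5-fluorouridine plus test compound or DMSO and were incubated 16 hr at 37 °C, 5% CO2. Luciferase activity was read by luminescence 30 min after ONE-Glo addition; signal suppression marked inhibition of damage-induced ELG1 function.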
(In general: Quantitative high-throughput screening tests each substance at several concentrations.)
Consider `CCS(=O)(=O)NCCc1ccc(OC)c(OC)c1`, for which the “activity change, negative = inhibition” value was -10.4%.
On the same count and under the same terms, to `COC(=O)c1ccc(CNC(=O)c2ccc(S(=O)(=O)N3CCCCCC3)cc2)cc1` belongs -24.3%; to `C=CCn1c(SCC(=O)NC)nnc1C12CC3CC(CC(C3)C1)C2`, -14.1%.
In the case of `CCC(C(=O)NCc1cccnc1)n1nc(C)c2sc3ccccc3c2c1=O` (stereo unspecified), the “activity change, negative = inhibition” value is -1.1%.
For `CCc1ccccc1OCC(=O)Nc1ccc(C)c(S(=O)(=O)N2CCCCCC2)c1`, the Potency is 20.6 µM (active).
Take `Cc1cc(C)cc(NC(=O)C(c2ccccc2)N2CCN(CC(=O)N3CCCC3)CC2)c1` (stereo unspecified): the “activity change, negative = inhibition” value was 0.225%.
Take `Cc1nc2ccccc2c(C)c1C(=O)c1ccc(F)cc1`: the Potency is 14.6 µM (active).
As to `CCOc1ccc(C(=O)Nc2ccc(S(=O)(=O)Nc3cc(C)on3)cc2)cc1`, the “activity change, negative = inhibition” value is 8.23%.
The same measure, in the same setting: then `O=C(CSCC(=O)Nc1cccc([N+](=O)[O-])c1)Nc1ccccc1`, with 15.4%; and `COc1ccc(C2(c3ccc(OC)cc3)NC(=O)N(CC(=O)Nc3cc(C)on3)C2=O)cc1`, with -12.7%; and `O=C(Cn1cnc2c(OCc3ccccc3)ncnc21)NCCCn1ccnc1`, with 13.1%.
`Cc1ccc2c(c1)C(c1ccccc1)N(C(=O)c1ccc(F)cc1)CC(=O)N2` (stereo unspecified): the “activity change, negative = inhibition” value was -4.96%.
Regarding `O=C(CSc1nnc(COc2ccc(Cl)cc2)n1Cc1ccco1)N1CCNC1=O`, the “activity change, negative = inhibition” value is -1.34%.
On the same count and under the same terms, to `CCOc1ccc(CC(=O)NC2CCN(Cc3ccccc3)CC2)cc1` belongs -9.53%.
For the compound `CN(CCc1ccccc1)C(=O)c1cccc(NC(=O)Cc2ccc([N+](=O)[O-])cc2)c1`, the Potency was 13 µM (active).
Take `CC1CN(S(=O)(=O)c2ccc(C(=O)Nc3sccc3C(N)=O)cc2)CC(C)O1` (stereo unspecified): the Potency is 18.4 µM (active).
In the case of `COc1ccc(N2CCN(c3ccc([N+](=O)[O-])cc3Cl)CC2)cc1`, the “activity change, negative = inhibition” value was -2.92%.
Consider `CC(=O)Nc1ccc(S(=O)(=O)NCC(=O)OCC(=O)c2ccc[nH]2)cc1`, for which the “activity change, negative = inhibition” value was 9.79%.
Consider `CCn1c(SCC(=O)NNC(=O)c2ccc(OC)cc2)nnc1C(C)C`, for which the “activity change, negative = inhibition” value was 0%.
`Cc1ccccc1NC(=O)Nc1ccccc1N1CCCCC1`: the Potency is 18.3 µM (active).
In the case of `Cc1cccc(N(C(=O)c2sc(C)nc2C)C(C(=O)NCC2CCCO2)c2ccccc2)c1` (stereo unspecified), the “activity change, negative = inhibition” value was -6.84%.
Same read-out and setting: then `Cc1ccc(CN2CC(C(=O)N3CCN(S(=O)(=O)c4ccccc4)CC3)CC2=O)cc1` (stereo unspecified), with 3.98%; and `O=C(CN1CCN(S(=O)(=O)/C=C/c2ccccc2)CC1)Nc1ccc(N2CCOCC2)cc1`, with 12.1%.
On to `COc1cccc(CNC(=O)CCC2CCCN(C(=O)c3ccc(F)c(Cl)c3)C2)c1` (stereo unspecified), for which the “activity change, negative = inhibition” value was -27.6%.
`Cc1ccc(C)c(N2CCN(C(=O)Cn3ncn4cccc4c3=O)CC2)c1`: the “activity change, negative = inhibition” value is -9.5%.
With `COc1ccc(S(=O)(=O)Nc2cccc3c2O[C@H](CN(C)S(=O)(=O)c2ccc(OC)cc2)[C@@H](C)CN([C@H](C)CO)C3=O)cc1`, the “activity change, negative = inhibition” value is -17.5%.
Still for that read-out and setting: to `O=C(Nc1cccc(C(=O)NC2CC2)c1)c1ccc(F)c(S(=O)(=O)N2CCOCC2)c1` belongs -9.6%; to `CC(C)(C)OC(=O)C1=C(CO)CS[C@@H]2[C@H](NC(=O)Cc3ccccc3)C(=O)N12`, 11.9%; to `COc1ccc(NC(=O)CNC(=O)Cc2ccccc2)cc1OC`, 1.57%.
Take `Cc1ccc2[nH]cc(CCNC(=O)C3CCCCC3)c2c1`: the “activity change, negative = inhibition” value is -2.4%.
Regarding `Cn1nc(-c2ccc(Cl)cc2)c2cc(C(=O)NCc3ccco3)sc21`, the Potency is 25.9 µM (active).
On to `Cn1c(SCC(=O)N2CCCCC2)nc2c(c1=O)SCC2`, for which the “activity change, negative = inhibition” value was 0.685%.
Consider `CC(C(=O)Nc1ccc(O)c(C(=O)O)c1)N1C(=O)/C(=C/c2cccs2)SC1=S` (stereo unspecified), for which the “activity change, negative = inhibition” value was 10.8%.
Consider `Cc1ccc(S(=O)(=O)Nc2nc(CN3CCOCC3)nc3sc(C)c(C)c23)cc1`, for which the “activity change, negative = inhibition” value is 16%.
In the case of `COc1ccccc1-c1nnc2n1N=C(c1ccc(OC(F)F)c(OCC3CC3)c1)CS2`, the “activity change, negative = inhibition” value was 8.85%.
Turning to `Cc1ccc(S(=O)(=O)Nc2ccc(F)c(S(=O)(=O)N3CCOCC3)c2)cc1`, the “activity change, negative = inhibition” value was -19.8%.
Regarding `Cc1ccc(C(=O)NNC(=O)CSc2nnc3ccccn23)cc1`, the “activity change, negative = inhibition” value was 15%.
The same measure, in the same setting: to `COc1cccc(C2CC(c3ccccc3)=NN2S(=O)(=O)c2ccccc2)c1OC` (stereo unspecified) belongs -10.5%.
With `COc1ccccc1N(CCOc1ccccc1)S(=O)(=O)c1ccccc1`, the “activity change, negative = inhibition” value is -19.8%.
Same read-out and setting: then `Cc1ccc(-c2csc(N3CCN(c4cc5c(cc4Cl)nc(-c4ccncc4)n5CCOCCO)CC3)n2)cc1`, with -27.4%.
For the compound `O=C(CN1CCN(c2cccc(Cl)c2)CC1)Nc1ccc(S(=O)(=O)N2CCOCC2)cc1`, the Potency was 18.3 µM (active).
As for `O=C(Nc1ccc(N2CCN(C(=O)c3ccccc3)CC2)c(Cl)c1)c1cccnc1`, the Potency is 8.2 µM (active).
Regarding `Cc1noc(C)c1S(=O)(=O)N(C)C[C@H]1Oc2ccc(NC(=O)C3CC3)cc2C(=O)N([C@H](C)CO)C[C@@H]1C`, the “activity change, negative = inhibition” value was 0.566%.
The same measure, in the same setting: to `CC(=O)c1ccc(N2CCN(C(=O)c3ccc(Cl)c(S(=O)(=O)NC4CC4)c3)CC2)c(F)c1` belongs -29.7%.
In the case of `Cc1cc2oc(=O)cc(CN(C)Cc3ccc(OC(F)F)cc3)c2cc1Cl`, the “activity change, negative = inhibition” value is -14.2%.
Take `Cc1ccc(F)cc1NC(=O)N1CCCN(c2ccc(C(F)(F)F)cn2)CC1`: the Potency was 5.17 µM (active).
For `CCC(=O)Nc1ccc(C(=O)Nc2ccc3c(c2)C(=O)N(CC2CCCO2)C3=O)cc1` (stereo unspecified), the “activity change, negative = inhibition” value is -6.04%.
Take `O=C(CCNC(=O)c1ccccc1Cl)NCc1ccco1`: the “activity change, negative = inhibition” value was 4.02%.
`CC(=O)NCCn1c(SCC(=O)Nc2ccc(C)cc2)nc2ccccc2c1=O`: the “activity change, negative = inhibition” value was -0.151%.
As to `CCNC(=S)N1CCN(c2ncccn2)CC1`, the “activity change, negative = inhibition” value was -1.72%.
The same measure, in the same setting: then `CC(=O)c1sc(NC(=O)CCN2C(=O)C3CC=CCC3C2=O)nc1-c1ccccc1` (stereo unspecified), with -10.9%.
